# High-throughput results as filed in PubChem.
# Most compounds without a hit are left out; they make up all but 21% or so of the library.
# RORg inh – inhibitors of mouse ROR gamma transcriptional activity; Drosophila S2 Gal4-RORgamma UAS-luciferase reporter, 20 h; Potency, µM (titrated, usually from 53.6 µM), for inactives: top-dose activity change, negative = inhibition, usual class: inhibitors; hit rate 5.4% among 310,000; note: potency is the fitted concentration of half-maximal effect; nearly all actives have a fitted effect of over 60% in size
# Target sequence (P51450 whole entry, looked up, the tested form may be a part): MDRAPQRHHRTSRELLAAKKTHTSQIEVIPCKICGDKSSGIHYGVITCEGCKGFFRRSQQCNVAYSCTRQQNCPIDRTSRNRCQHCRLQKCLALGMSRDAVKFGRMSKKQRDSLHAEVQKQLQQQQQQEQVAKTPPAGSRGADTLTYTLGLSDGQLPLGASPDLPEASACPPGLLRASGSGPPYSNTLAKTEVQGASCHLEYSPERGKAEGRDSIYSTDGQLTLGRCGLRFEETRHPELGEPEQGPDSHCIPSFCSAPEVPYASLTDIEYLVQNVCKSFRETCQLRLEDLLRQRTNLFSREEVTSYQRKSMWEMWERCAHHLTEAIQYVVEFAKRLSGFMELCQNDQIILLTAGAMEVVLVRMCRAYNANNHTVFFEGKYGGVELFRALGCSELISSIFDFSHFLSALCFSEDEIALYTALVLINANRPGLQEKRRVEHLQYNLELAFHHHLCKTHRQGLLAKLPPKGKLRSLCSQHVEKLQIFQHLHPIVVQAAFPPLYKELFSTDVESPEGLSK
#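 Luminescence from a UAS-regulated Photinus luciferase reporter in stably transfected Drosophila Schneider cells is measured; decreased signal marks ROR gamma inhibition. Fusion expression is induced by 700 uM copper sulfate for 20 hr.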
# IL1B secr inh – blocks inflammasome-driven IL-1 beta release; THP-1 LPS/ATP IL-1B secretion, AlphaLISA, 16 h; active compounds read low; activity change, % at 57.5 µM; hit rate 4.7% among 360,000; AID 743279; in the data active = activity change below about -50%; inconclusive = mostly about -30% to -49%
#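 THP-1 cells pretreated 1 hr with compounds (up to 57.5 uM final), then stimulated with LPS (250 ng/mL final) plus ATP (1.25 mM final); secreted IL-1B measured by AlphaLISA after 16 hr, decreased signal indicating inhibition.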
# ELG1 repair inh – ELG1-dependent DNA repair inhibition. HEK293T ELG1-luciferase reporter, luminescence, 16 h; DNA damage induced by 5-fluorouridine. Potency, µM (series often up to 46.1 µM), for inactives: at the highest dose activity change, negative = inhibition, hits mostly inhibitors. hit rate 2.3% among 330,000; note: potency is the fitted concentration of half-maximal effect; nearly all actives have a fitted effect of over 55% in size
#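 HEK293T cells expressing luciferase-tagged ELG1 (2,000/well) received 5-Fluorouridine plus compound or DMSO for 16 hr at 37 °C. Luciferase was read by ONE-Glo luminescence after 30 min at room temperature.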
# Gal4-VP16 FLuc – inhibits Gal4-VP16 luciferase reporter, ROR gamma counter-screen | Drosophila S2 Gal4-VP16 UAS-luciferase, luminescence, 20 h | Potency, µM (titrated, usually from 53.6 µM), for the others: at the highest dose activity, negative = inhibition, hits mostly inhibitors | hit rate 3.5% among 310,000 | AID 2546;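 note: Gal4-VP16 expression switched on by copper sulfate through the metallothionein promoter; potency is the fitted concentration of half-maximal effect; nearly all actives have a fitted effect of over 50% in size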
# DT40 TDP1 no CPT – qHTS for Inhibitors of human tyrosyl-DNA phosphodiesterase 1 (TDP1): qHTS in cells in absence of CPT; DT40 Tdp1-/- hTDP1 cells, no CPT, ATP luminescence, 48 h; Potency, µM (series often up to 46.2 µM), without a hit: at the top dose activity change, negative = growth inhibition, most hits filed as inhibitors; hit rate 15% among 420,000; note: potency is the fitted concentration of half-maximal effect; nearly all actives have a fitted effect of over 55% in size
#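 Growth kinetics read by CellTiter-Glo luminescence after ≥48 hr at 37 °C. Cells: DT40 Tdp1-/- stably carrying human TDP1, 400 per well, compound exposure in the absence of CPT (DMSO vehicle).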
# TDP1 cell CPT – growth inhibition of DT40 Tdp1-/-;hTDP1 cells with camptothecin (screen for TDP1 inhibitors); chicken DT40 Tdp1-/-;hTDP1 cells + 20 nM CPT, ATP luminescence, 48 h; hit rate 12% among 420,000; Potency, µM (series often up to 46.2 µM), for the others: at the highest dose activity change, negative = growth inhibition, most hits filed as inhibitors; note: potency is the fitted concentration of half-maximal effect; nearly all actives have a fitted effect of over 55% in size
#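 Chicken DT40 Tdp1-/- cells stably complemented with human TDP1 were seeded at 400 cells/well in medium containing 20 nM camptothecin, exposed to pin-transferred compounds, and grown at 37 °C for at least 48 hr. Viability was read as ATP luminescence.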
# The depositor's hits bear a star; ? = inconclusive; . = not tested or not shown; [ ] = remark or other dose. Unless noted, calls come from the whole dose curve; as a rule, active = well fitted curve in the direction sought with a large enough effect; inconclusive = small, poorly fitted or top-dose-only effect, or another doubt; inactive = no such curve, though single readings can be large; an effect the other way counts as inactive or inconclusive. % is set by controls: 0 for no effect and ±100 for the full control effect.
SMILES,RORg inh,IL1B secr inh,ELG1 repair inh,Gal4-VP16 FLuc,DT40 TDP1 no CPT,TDP1 cell CPT
CN1C2CCC1CC(NC(=O)CSCc1ccc(Cl)cc1Cl)C2 (stereo not given),18.8%,-3.2,?,3.0%,?,?
Cc1cc2oc(C(=O)N(Cc3ccc(N(C)C)cc3)CC3CCCO3)c(C)c2cc1Cl (stereo not given),.,.,.,.,18.4µM*,?
COc1ccc(/C=C2\SC(=N)N(c3nccs3)C2=O)cc1OC,0.126µM*,-1.0,?,?,5.8µM*,13µM*
Cc1nnc(Sc2nc3c(c(=O)[nH]c(=O)n3C)n2CCc2ccccc2)s1,9.6%,-5.7,3.4%,-6.5%,-26.8%,-18.2%
CN(Cc1ccco1)c1ncncc1-c1cccc(C#N)c1,-5.7%,.,.,-8.1%,7.1%,-2.6%
N#Cc1ccc(-c2nc3cc(Cl)ccc3c(=O)n2O)cc1,-76.8%,72.1,11.6µM*,?,?,?
CN(CCc1ccccn1)Cc1ccc(Cl)c(Cl)c1,-8.5%,12.9,4.8%,1.4%,-6.3%,-0.5%
CCc1cccc(NC(=O)c2nnn(Cc3ccc(SC)cc3)c2N)c1,.,.,.,.,-1.8%,-1.7%
Cc1c(-n2c(SCC(C)C)nc3ccccc3c2=O)c(=O)n(-c2ccccc2)n1C,33.6%,-13.2,-13.5%,-12.3%[10 µM],?,?
CCOC(=O)C1C(=O)C=C(c2cccs2)CC1c1ccccc1 (stereo not given),0.1%,-11.0,?,-66.7%,16.4µM*,?
Nc1ccc(C(=O)C(=O)c2ccc(N)cc2)cc1,30.3%,-29.8,-3.6%,-6.7%,-11.7%,-6.1%
O=C(CSc1nnc(CNC(=O)c2c(F)cccc2F)o1)NCc1ccc2c(c1)OCO2,.,1.6,.,.,-25.8%,3.2%
CC(O)(c1cccc(F)c1)c1nc(-c2ccc3ccccc3c2)cs1 (stereo not given),.,0.0,.,.,23.1µM*,13µM*
CC(C)CN(Cc1cc(=O)oc2cc(-c3ccccc3)c(O)cc12)CC(C)C,38.3%,7.6,?,2.7%,?,?
CCS(=O)(=O)N1CC(=O)N(c2ccc(C)c(C)c2)C(C)(C(=O)NC2CCCCC2)C1 (stereo not given),.,.,.,.,-4.0%,-20.9%
COc1ccc(-c2cc(C(F)(F)F)nc(N)n2)cc1,-1.8%,-2.5,13.8%,9.0%,-1.0%,13.2%
Cc1cccc2sc(NC(=O)CCNS(=O)(=O)c3cccs3)nc12,?,?,?,4.6%,25.9µM*,18.4µM*
C=CCN1C(=O)CSc2ccc(C(=O)NC3CCCCC3)cc21,9.7%,-8.8,-1.0%,8.5%,?,?
O=C1c2ccccc2-c2onc3c(N4CCN(CCO)CC4)cc(N4CCN(C(=O)c5ccco5)CC4)c1c23,?,?,?,?,14.6µM*,?
COc1ccc(NC(=O)CN(C)C(=O)/C=C/c2cn(-c3ccccc3)nc2-c2ccc(F)cc2)cc1,.,-20.7,?,.,23.1µM*,?
CCn1cc(Cl)c(C(=O)N2N=C(c3ccc4ccccc4c3)CC2c2ccccc2O)n1 (stereo not given),?,?,?,15.8µM*,14.6µM*,?
CNC(=S)Nc1cc(OC)ccc1OC,11.2µM*,-1.8,-0.2%,?,-16.2%,-14.7%
Cc1occc1C(=O)N/N=C/c1c[nH]c2ccccc12,?,-7.7,?,-24.3%,-6.9%,-6.6%
COc1cc(OC)c(C(=O)OCC(=O)N2CCN(S(=O)(=O)c3ccc(C)cc3C)CC2)cc1OC,.,15.0,.,.,?,?
COc1ccc(CN(C)CC2CCCN(CCc3ccc(F)cc3)C2)c(OC)c1OC (stereo not given),-2.5%,.,-10.3%,-5.6%,14.6µM*,23.1µM*
SMILES,RORg inh,IL1B secr inh,ELG1 repair inh,Gal4-VP16 FLuc,DT40 TDP1 no CPT,TDP1 cell CPT
COc1ccc(OC)c(NC(=O)NNC(=O)CCCOc2ccc(Cl)cc2C)c1,23.2%,-55.3*,-30.0%,-4.4%,?,?
CCOC(=O)C1(CCOc2ccccc2)CCN(Cc2ccc3c(c2)OCCO3)CC1,0.9%,-88.2*,?,-4.2%,?,?
O=C(NCC1CCCO1)c1ccc2nc(N3CCCCC3)sc2c1 (stereo not given),7.08µM*,-5.9,?,?,?,-29.6%
CC1=CC(C)(C)NC(=S)N1c1cccc(C)c1,4.47µM*,-26.1,4.9%,11.2µM*,?,?
Cc1nonc1C(=O)N/N=C/c1cccc(O)c1,2.9%,-2.1,13.6%,?,-16.7%,-16.8%
CC(C)c1ccc(NC(=O)c2ccc(=O)n(Cc3ccccc3)c2)cc1,.,.,.,.,20.6µM*,16.4µM*
CN(Cc1ccco1)c1ncnc2ccc(-c3ccccc3Cl)cc12,36.9%,.,9.6%,14.9%,?,20.6µM*
Cc1ccc(/C=N/NC(=O)c2nnn(-c3nonc3N)c2CN(C)c2ccccc2)s1,17.8µM*,-10.7,12.5%,?,-14.1%,-22.9%
O=C(NCC(c1ccco1)N1CCCC1)c1ccccc1Sc1ccc(C(F)(F)F)cc1[N+](=O)[O-] (stereo not given),.,-75.5*,4.3%,.,?,?
Cc1c2c(=O)n(-c3nc4ccccc4s3)nc-2cc(O)n1Cc1ccccc1,-37.2%,0.2,?,-1.2%,14.6µM*,20.6µM*
Cc1cc(C)nc(SCC(=O)Nc2cccc(S(=O)(=O)N(C)C)c2)n1,35.5%,117.8,?,-7.3%,?,-1.6%
C[C@H](NC(=O)CNC(=O)[C@@H](NC(=O)[C@H](Cc1ccccc1)NC(=O)CNC(=O)CNC[C@@H](N)Cc1ccccc1)[C@@H](C)O)C(=O)N[C@@H](CCCN=C(N)N)C(=O)N[C@@H](CCCCN)C(=O)N[C@@H](CO)C(=O)N[C@@H](C)C(=O)N[C@@H](CCCN=C(N)N)C(=O)N[C@@H](CCCCN)C(N)=O,22.2%,.,.,2.9%,.,.
CC(CNC(=O)c1ccc2nc(CCc3ccccc3)oc2c1)c1ccccc1 (stereo not given),.,.,.,.,?,-25.2%
Cc1cccc(Cn2c(=O)n(Cc3ccccc3)c(=O)c3sc4ccccc4c32)c1,.,.,.,.,23.1µM*,?
COc1ccc(Cn2c(=O)[nH]c3cc(C(=O)N4CCN(Cc5ccccc5)CC4)ccc3c2=O)cc1,?,-8.4,?,-3.6%,18.4µM*,16.4µM*
Cc1cccc(N2C(=O)CCC2=O)c1,-8.6%,-8.6,?,-3.5%,-16.4%,-3.7%
Cc1ccc(NC(=O)c2cc(C)nc3ccccc23)c(C)c1,1.5%,20.2,-11.3%,-1.1%,?,-17.7%
CCn1nc(C)c2c(-c3ccccc3)cc(=O)n(C(C)C(=O)NCCc3ccccc3)c21 (stereo not given),.,.,.,.,?,18.4µM*
O=S(=O)(c1ccc2nc(-c3ccco3)c(-c3ccco3)nc2c1)N1CCOCC1,-17.0%,-7.5,16.4µM*,-13.7%,?,?
O=C(NC1CCCCC1)C1c2ccccc2C(=O)N1Cc1ccc2c(c1)OCO2 (stereo not given),0.5%,-12.8,-8.1%,-1.4%,1.5%,-1.9%
